High-throughput results as filed in PubChem.
Anthrax LF inh2 = anthrax lethal factor protease inhibition; multiplex microsphere protease cleavage assay, LF; inhibition, % at 10 µM; hit rate 0.12% among 360,000; P15917; in the data active = inhibition above about 30%; inconclusive = no clear call, values can overlap the other calls; note: plate controls were buffer without enzyme for full effect and enzyme alone for no effect
Autofluor counter = counter-screen for toxin protease inhibitors: compound fluorescence; compound autofluorescence counterscreen, microsphere flow cytometry; active compounds read high; fluorescence intensity (concentration not given with the values); hit rate 3.1% among 360,000; AID 624483; in the data active = fluorescence intensity above about 16000; inconclusive = no clear call, values can overlap the other calls
BoNT-A LC inh2 = BoNT A light chain protease inhibition; multiplex microsphere protease substrate cleavage, flow cytometry; inhibition, % at 10 µM; hit rate 0.17% among 360,000; AID 588499; in the data active = inhibition above about 30%; inconclusive = no clear call, values can overlap the other calls; note: plate controls were buffer without enzyme for full effect and enzyme alone for no effect
BoNT F protease = blocks Botulinum neurotoxin F light chain protease. Multiplex microsphere protease cleavage assay, flow cytometry. inhibition, % at 10 µM. hit rate 0.22% among 360,000. AID 588497; in the data active = inhibition above about 35%, passing the limit was not always enough; inconclusive = no clear call, values can overlap the other calls; note: plate controls were buffer without enzyme for full effect and enzyme alone for no effect
PriA SSB inh = inhibitors of Klebsiella pneumoniae PriA binding to SSB C-terminal tail; AlphaScreen SSBct-PriA binding, biotinylated peptide; inhibition, % at 33 µM; hit rate 0.6% among 430,000; in the data active = inhibition mostly above about 37%, no sharp cut-off; inactive = mostly below about 20%;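 note: plate controls were negative control peptide for no effect and reference peptide for full effect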
BoNT-A LC CP1 = blocks botulinum neurotoxin A light chain protease | shares compounds with BoNT F protease | multiplex microsphere protease assay, flow cytometry | inhibition, % at 10 µM | hit rate 3% among 720 | AID 602139; in the data active = inhibition above about 32%
BoNTF LC inh 1 = inhibitors of Botulinum neurotoxin F light chain protease | 720 tested, under 10 active | shares compounds with BoNT F protease | inhibition, % at 10 µM | multiplex microsphere protease cleavage assay, flow cytometry | AID 602140
Anthrax LF CP1 = blocks anthrax lethal factor protease; shares compounds with BoNT F protease; multiplex microsphere protease cleavage assay, LF; inhibition, % at 10 µM; 720 tested, under 10 active
* hit, by the source's call; ? = inconclusive; . = no result shown. An excerpt weighted towards active compounds, which were near 3.1% of everything screened. Unless noted, the rule behind the calls is not given here.

SMILES	Anthrax LF inh2	Autofluor counter	BoNT-A LC inh2	BoNT F protease	PriA SSB inh	BoNT-A LC CP1	BoNTF LC inh 1	Anthrax LF CP1
O=C(CN1CCOCC1)NCCc1ccccc1	31*	3531	-1	7	6	0	0	-1
Cc1cc(-c2nnc(NC(=O)c3ccccc3F)o2)n(C)n1	.	.	.	.	-13	.	.	.
COc1ccc(-n2c(C)nc(N)c2C(=O)c2ccccc2)cc1	56*	4994	-5	?	2	-1	-2	3
CN(CC(=O)Nc1ccc(C#N)cc1)Cc1ccc(Cl)cc1	-2	4961	-2	-4	-26	.	.	.
CCN(CC)CCN1C(=O)C(=O)C(=C(O)c2ccc3c(c2)CC(C)O3)C1c1ccc(OC)cc1 (stereo unspecified)	.	.	.	.	2	.	.	.
Cc1ccc(-n2c(C)cc(C(=O)COC(=O)C3=NNC(=O)CC3)c2C)cc1	-5	3267	-1	4	-2	.	.	.
Cc1cccc2c1NC(C)CC2C (stereo unspecified)	40*	2139	34*	6	7	1	-2	-4
O=C(Cc1csc(NS(=O)(=O)c2ccccc2)n1)NCc1c(F)cccc1F	.	.	.	.	2	.	.	.
O=C(CSc1nc2cc(Cl)ccc2c(=O)n1Cc1ccco1)Nc1ccc(S(=O)(=O)N2CCOCC2)cc1	-3	1984	0	5	-3	.	.	.
Cn1c2ccccc2c(=O)c2c(=O)n(-c3ccccc3)c(-c3ccc(C(C)(C)C)cc3)nc21	36*	4082	4	?	-13	-2	0	2
c1ccc(Cn2c(CN3CCCC3)nc3ccccc32)cc1	-2	6747	3	34	-3	-1	0	2
COc1ccccc1OCCNC(=O)Nc1cc(F)c(F)cc1Cl	31*	3656	-2	?	-12	1	2	2
CCCCCC(=O)Nc1ccc(S(=O)(=O)Nc2cc(OC)nc(OC)n2)cc1	-2	3600	2	39*	0	-1	-2	2
N#C/C(=C/c1ccc(F)cc1)C(N)=S	4	3426	-1	0	4	.	.	.
CCOc1ccc(NC(=O)c2[nH]c(C)c(C(C)=O)c2C)cc1	3	7115	-1	35*	2	-2	-7	-2
COc1ccccc1-c1nc2cc3ccccc3cc2nc1-c1ccccc1	19	2643	48*	10	0	14	3	14
COc1ccccc1CCNC(=O)c1csc(NC(=O)Nc2ccccc2)n1	.	.	.	.	-6	.	.	.
Cc1cc(C)c(NC(=O)CCCn2nc(-c3ccc(Cl)cc3)ccc2=O)c(C)c1	.	.	.	.	-16	.	.	.
Cn1nc(CNC(=O)c2ccccc2C(F)(F)F)cc1C1CC1	.	.	.	.	-8	.	.	.
CCOC(=O)c1c(NC(=S)N2CCOCC2)sc(C)c1C	5	3766	2	48*	1	-3	-6	-3
COCCn1c(SCC(=O)Nc2cc(C)on2)nc2ccccc2c1=O	1	?	2	?	1	.	.	.
COc1cc(NC(=O)CCc2nc(-c3cccs3)no2)cc(OC)c1OC	8	3912	2	42*	-5	0	-5	1
CCN(Cc1ccccc1)c1ncc(S(=O)(=O)c2ccc(OC)c(Cl)c2)c(N)n1	.	.	.	.	-12	.	.	.
CC(=O)c1cc(C(=O)Nc2ccc(C(=O)O)cc2)oc1C	0	8509	0	4	-14	.	.	.
CCN(CC)c1ccc(C(=O)Nc2ccccc2-c2nc3ccccc3[nH]2)cc1	.	.	.	.	-23	.	.	.
SMILES	Anthrax LF inh2	Autofluor counter	BoNT-A LC inh2	BoNT F protease	PriA SSB inh	BoNT-A LC CP1	BoNTF LC inh 1	Anthrax LF CP1
CSc1nnc2c(n1)c(C)nn2-c1cccc(C)c1	53*	6571	69*	10	6	33*	4	20
CCOCCCNC(=O)CN1C(=O)c2cccc3cccc1c23	-4	3541	3	39*	-2	-1	-5	-2
NC(=NOC(=O)Cc1ccccc1)c1ccc(Br)cc1	.	.	.	.	-93	.	.	.
CS(=O)(=O)N(CC(=O)N1CCOCC1)c1ccccc1	45*	4311	-2	?	0	0	-1	3
CCC1Oc2ccc(C)cc2N(CC(=O)NCC2COc3ccccc3O2)C1=O (stereo unspecified)	-4	5972	0	-1	-14	.	.	.
Cc1nc2ccccc2cc1C(=O)N/N=C/c1ccco1	-4	2561	0	-8	.	.	.	.
Cc1ccc(NC(=O)CN(C)C(=O)c2ccccc2OCc2c(C)noc2C)cc1	?	?	89*	?	-4	0	0	-2
O=C(NCc1ccc(OC(F)(F)F)cc1)C1CN(C(=O)c2cnccn2)C1	.	.	.	.	-13	.	.	.
CCOc1ccc(NC(=O)Nc2ccc(Br)cn2)cc1	1	2591	4	48*	82*	1	-5	-2
O=C(NCc1nnnn1C1CCCCC1)c1ccc(S(=O)(=O)N2CCCCC2)cc1	.	.	.	.	8	.	.	.
Cc1cc2cc(CNC(=O)Cc3ccc([N+](=O)[O-])cc3)ccc2[nH]1	8	3872	58*	-31	4	-1	-9	-3
O=C(C1COc2ccccc2O1)N1CCC(c2nnc(C3CC3)o2)CC1 (stereo unspecified)	.	.	.	.	-2	.	.	.
CCSc1nc2sc3c(c2c(=O)n1C1CCCCC1)CCN(C)C3	29	5142	45*	11	-7	1	-1	3
CCOc1ccc2nc3sc(C(=O)N4CCOCC4)c(N)c3cc2c1	2	4394	13	0	9	-1	-5	-3
Cc1cc(C(=O)CSc2nc3[nH]ncc3c(=O)n2-c2ccccc2)c(C)n1-c1ccccc1F	.	.	.	.	-10	.	.	.
O=C(Nc1ccc(F)cc1)Nc1cccc(Br)c1	32*	3227	2	?	-9	1	-6	-3
CC(C)CS(=O)(=O)C1CN(S(=O)(=O)c2cccc(C(F)(F)F)c2)C1	.	.	.	.	-6	.	.	.
CCS(=O)(=O)N1N=C(c2cccc(NS(C)(=O)=O)c2)CC1c1ccccc1 (stereo unspecified)	44*	25649*	94*	30	-6	-6	.	-8
CCNc1ccc(S(=O)(=O)N(C)C)cc1NCC(=O)Nc1ccccc1F	-1	2492	0	-5	6	.	.	.
CCOC(=O)c1ccc(NC(=O)N2CCCCC2)cc1	0	3015	0	-6	-12	.	.	.
O=C(c1ccc(-c2ccccc2)cc1)N1CCN(c2ccccc2)CC1	0	4181	-1	?	-13	.	.	.
COc1cccc(C(=O)NCc2ccc3[nH]c(C)cc3c2)c1	-84	2008	52*	-108	18	0	-7	0
COC(=O)C1Cc2c([nH]c3ccccc23)C2(CCN(Cc3ccccc3)CC2)N1 (stereo unspecified)	6	7106	4	41*	20	1	1	2
COC(=O)c1c(NC(=O)c2ccccc2[N+](=O)[O-])sc2c1CC(C)(C)NC2(C)C	34*	6297	8	70*	0	0	-2	5
CC(=O)N1CCOCCOCCN(C(C)=O)CCOCCOCC1	1	2162	0	-1	-10	.	.	.
O=C(Nc1ccc(N2CCCC2=O)cc1)c1cccs1	.	.	.	.	-11	.	.	.
COc1cc(OC)c(CN2CCc3c([nH]c4ccccc34)C2)cc1Br	-10	26222*	51*	?	-3	-1	-6	-6
